Compounds without any hit were thinned out: in the full panel of roughly 83,000, 20% have a hit.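 Plates (96-well) were seeded with cells, treated with compound at one concentration, and incubated for 48 hours before percent growth was determined.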 Values without a mark were called inactive. Activity calls are given as the source filed them. How the source made its calls: active means growth percent below 10; inactive means the rest.
Columns and labels:
Test in all cases: NCI-60 one-dose screen, 48 h (100 = growth as untreated, 0 = no growth, -100 = all killed)
Settings in all cases: 10 µM unless noted
SR leukemia = tested on: SR leukemia
RPMI-8226 leukemia = tested on: RPMI-8226 leukemia
OVCAR-8 ovarian = tested on: OVCAR-8 ovarian
OVCAR-5 ovarian = tested on: OVCAR-5 ovarian
OVCAR-4 ovarian = tested on: OVCAR-4 ovarian
SK-OV-3 ovarian = tested on: SK-OV-3 ovarian
IGROV1 ovarian = tested on: IGROV1 ovarian
OVCAR-3 ovarian = tested on: OVCAR-3 ovarian
HS 578T breast = tested on: HS 578T breast
NCI/ADR-RES ovarian = tested on: NCI/ADR-RES ovarian
T-47D breast = tested on: T-47D breast
BT-549 breast = tested on: BT-549 breast
MDA-MB-435 melanoma = tested on: MDA-MB-435 melanoma
SW-620 colon = tested on: SW-620 colon
MCF7 breast = tested on: MCF7 breast
HCT-116 colon = tested on: HCT-116 colon
HCC-2998 colon = tested on: HCC-2998 colon
KM12 colon = tested on: KM12 colon

SMILES | growth (SR leukemia) | growth (RPMI-8226 leukemia) | growth (OVCAR-8 ovarian) | growth (OVCAR-5 ovarian) | growth (OVCAR-4 ovarian) | growth (SK-OV-3 ovarian) | growth (IGROV1 ovarian) | growth (OVCAR-3 ovarian) | growth (HS 578T breast) | growth (NCI/ADR-RES ovarian) | growth (T-47D breast) | growth (BT-549 breast) | growth (MDA-MB-435 melanoma) | growth (SW-620 colon) | growth (MCF7 breast) | growth (HCT-116 colon) | growth (HCC-2998 colon) | growth (KM12 colon)
CCOC(=O)/C=C1\S/C(=N\Nc2cc(=O)[nH]c3ccc(OC)cc23)N(c2ccccc2)C1=O | 50.4% | 87.2% | 98.7% | 106% | 82.7% | 104% | 92.2% | 95.8% | 103% | 104% | 73.6% | 99.6% | 97% | 95.3% | 69.4% | 93.9% | 115% | 91.8%
[2H]C([2H])([2H])Oc1ccc(/C=C/C(=O)/C=C(O)/C=C/c2ccc(OC([2H])([2H])[2H])c(OC([2H])([2H])[2H])c2)cc1OC([2H])([2H])[2H] | 18.6% | 6.79% (active) | 21.8% | 71.6% | 42.2% | 39% | 52.9% | 37.2% | 51.7% | 41.5% | 21.8% | 34.4% | 12.3% | 27.4% | 4.59% (active) | 5.1% (active) | 76.4% | 30.6%
COc1cc(C(=O)c2c(-c3ccccc3)oc3ccccc23)cc(OC)c1O | 13.7% | 24.7% | 34.6% | 99.8% | 56.3% | 51.2% | 41.1% | 2.25% (active) | -3.45% (active) | 21.8% | 28.7% | 47.4% | -30.9% (active) | 14.6% | 21.8% | 30.7% | 78.4% | 27.7%
COc1ccccc1-c1nc2ccc3[nH]ncc3c2c2c1CCCC2 | 29.1% | 68.6% | 81.2% | 103% | 85.6% | 80.5% | 58.9% | 114% | 44.8% | 80.6% | 74.2% | 77.1% | 64.4% | 82.6% | 68.7% | 64.9% | 113% | 31%
COc1ccc(C2=C/C(=C\c3ccccc3O)C(=O)N2Cc2ccccc2)cc1 | 45.2% | 63% | 70.9% | 111% | 92.6% | 73.8% | 77.5% | 92.9% | 74.8% | 79.9% | 68.9% | 70.4% | -4.21% (active) | 92.2% | 62.8% | 72.5% | 107% | 70.3%
N#CSCc1cc(Cl)c(CSC#N)cc1Cl | 10.8% | 48.6% | 94.9% | 82.9% | 80.5% | 101% | 84.7% | 71.3% | 82.3% | 84.5% | 90% | 39.7% | 34.9% | 20.6% | 24.5% | 34.7% | 97% | 85.5%
O=C(/C=C\c1ccc(O)c(O)c1)c1ccccc1O | -13.3% (active) | 5.13% (active) | 69.4% | 103% | 74.9% | 97% | 46.3% | 73.8% | 91.8% | 74.3% | 67% | 5.5% (active) | 67.9% | 67.7% | 48% | 83.7% | 60.7% | 60.7%
CCOC(=O)c1c(C)c2c(n1Cc1ccccc1)CSc1cc(C#N)c(=O)[nH]c1-2 | 54.8% [100 µM] | 82.4% [100 µM] | 88% [100 µM] | 120% [100 µM] | 98.8% [100 µM] | 98.6% [100 µM] | 95.5% [100 µM] | 75.7% [100 µM] | 51.9% [100 µM] | 58.5% [100 µM] | 69.2% [100 µM] | 46% [100 µM] | 98.2% [100 µM] | 91.7% [100 µM] | 101% [100 µM] | 59.9% [100 µM] | 99.7% [100 µM] | 67.6% [100 µM]
O=C(Nc1ccc(Oc2cccc(F)c2)c(Cl)c1)c1cnccn1 | 20.8% | 18% | 37.5% | 56.6% | 44.5% | 86% | 40.5% | -17.8% (active) | 27.8% | 9.06% (active) | 38.3% | 59.9% | -21.2% (active) | 22.7% | 17.5% | 32% | 56.2% | 30.3%
O=S(=O)(Nc1ccc(Br)cc1)c1ccc(-c2cnc(C3CC3)o2)cc1 | 12.7% | 13.9% | 41.5% | 51% | 67.8% | 35.5% | 36.1% | -7.12% (active) | -8.02% (active) | -2.19% (active) | 18.6% | 47.1% | -9% (active) | 11.1% | 16.1% | 18.7% | 56.2% | 24.6%
CN1C(=O)N(C)C2C1NN=c1s/c(=C\c3ccccc3F)c(=O)n12 (configuration not stated) | 18.2% | 20.7% | 10.1% | 25.6% | 49% | 33.8% | 20.8% | -3.72% (active) | 7.57% (active) | -13.1% (active) | 52.6% | 18.9% | -40.2% (active) | 18.8% | 18.6% | 14% | 5.08% (active) | 17.4%
CCN(CC)CCCNc1cc(OC)cc2cccnc12 | 100% | 97.4% | 101% | 117% | 51.4% | 112% | 106% | 79.2% | 109% | 108% | 93.3% | 112% | 115% | 101% | 64% | 100% | 111% | 96.9%
Cc1cc(N2CCOCC2)nc(N(CCCNc2ccnc3cc(Cl)ccc23)Cc2ccc3c(c2)OCO3)n1 | -29.2% (active) | -2.52% (active) | -52.4% (active) | 22.7% | -37.9% (active) | 18.9% | 4.36% (active) | -88.6% (active) | 9.54% (active) | -36.1% (active) | -45.9% (active) | -38.3% (active) | -45.1% (active) | -3.78% (active) | 3.11% (active) | -76.9% (active) | -58.2% (active) | 0.0851% (active)
C=C1CC[C@@H]2[C@](C)(COC(C)=O)[C@H](OC(C)=O)CC[C@@]2(C)[C@@H]1CC(Nc1ccc(S(=O)(=O)Nc2nccc(C)n2)cc1)C1=CCOC1=O (some centres not stated) | 0.793% (active) | -5.56% (active) | 10.5% | 26.9% | 32.3% | 101% | 25.8% | -45% (active) | 68.6% | 20.9% | 69.1% | -2.66% (active) | 0.231% (active) | -49.6% (active) | 0.135% (active) | -32.2% (active) | 68.2% | 13.2%
O=C1C(c2c(O)[nH]c3ncccc23)=Nc2ccccc21 | 82.5% | 75.4% | 84.4% | 77.7% | 80.4% | 69.6% | -40.9% (active) | 75.8% | 72.5% | 82.7% | 48.4% | 70.6% | 92.9% | 102% | 41% | 48.5% | 25.3% | 69.5%
CCN1CCN(C(=O)[C@]23CC[C@@H](C)[C@H](C)[C@@H]2C2=CC[C@@H]4[C@@]5(C)C/C(=C/c6ccncc6)C(=O)C(C)(C)[C@@H]5CC[C@@]4(C)[C@]2(C)CC3)CC1 | -12.8% (active) | -29.5% (active) | 37.4% | 34.2% | 29.8% | 70.2% | 29.8% | 11.2% | 7.21% (active) | 27.4% | 27.1% | 52.2% | -51.1% (active) | -22.6% (active) | 4.97% (active) | -51.9% (active) | -28.9% (active) | 5.49% (active)
Cn1cc(-c2csc(-c3cn(C)c4ccc(F)cc34)n2)c2cnccc21 | -21.5% (active) | -38.4% (active) | 5.3% (active) | 25.6% | 11.3% | 107% | -24.7% (active) | -57.4% (active) | -34.2% (active) | 24.7% | -44.1% (active) | 84% | -90.7% (active) | -67.1% (active) | -49.3% (active) | -90.3% (active) | -78.4% (active) | 0.588% (active)
CCOC(=O)c1c(C)nc2c(c1N)C(=O)C(=O)N2CCc1ccc(OC)c(OC)c1 | 35.9% | 42.7% | 77.9% | 94.9% | 54.8% | 76.6% | 74% | 61.5% | 89% | 41.9% | 44.6% | 64.4% | 41.4% | 47.8% | 20.3% | 38.7% | 93.7% | 58.3%
COc1cc(C2CC(c3cccc(Nc4ccncc4)c3)=Nc3c(N)ncnc3N2)cc(OC)c1OC (configuration not stated) | 30.1% | 71.8% | 93.6% | 111% | 84.1% | 88.3% | 95.8% | 88.9% | 95% | 96.7% | 62.2% | 113% | 69.7% | 90.6% | 57.6% | 87.9% | 95.4% | 69%

Source: PubChem BioAssay (NCI)
